From PubChem
An excerpt weighted towards active compounds, which were near 3.5% of everything screened.
FBW7 act: activators of human E3 ligase FBW7; Q969H0; AlphaScreen FBW7–phospho-cyclin E peptide binding, activator screen; normalized activity (activation), % at 26.1 µM; 650,000 tested, 0.13% active; AID 1259310; in the data active means normalized activity above about 1.9%;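 further: purified mutant Fbw7 with reduced substrate affinity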
Target sequence (Q969H0 whole entry, looked up): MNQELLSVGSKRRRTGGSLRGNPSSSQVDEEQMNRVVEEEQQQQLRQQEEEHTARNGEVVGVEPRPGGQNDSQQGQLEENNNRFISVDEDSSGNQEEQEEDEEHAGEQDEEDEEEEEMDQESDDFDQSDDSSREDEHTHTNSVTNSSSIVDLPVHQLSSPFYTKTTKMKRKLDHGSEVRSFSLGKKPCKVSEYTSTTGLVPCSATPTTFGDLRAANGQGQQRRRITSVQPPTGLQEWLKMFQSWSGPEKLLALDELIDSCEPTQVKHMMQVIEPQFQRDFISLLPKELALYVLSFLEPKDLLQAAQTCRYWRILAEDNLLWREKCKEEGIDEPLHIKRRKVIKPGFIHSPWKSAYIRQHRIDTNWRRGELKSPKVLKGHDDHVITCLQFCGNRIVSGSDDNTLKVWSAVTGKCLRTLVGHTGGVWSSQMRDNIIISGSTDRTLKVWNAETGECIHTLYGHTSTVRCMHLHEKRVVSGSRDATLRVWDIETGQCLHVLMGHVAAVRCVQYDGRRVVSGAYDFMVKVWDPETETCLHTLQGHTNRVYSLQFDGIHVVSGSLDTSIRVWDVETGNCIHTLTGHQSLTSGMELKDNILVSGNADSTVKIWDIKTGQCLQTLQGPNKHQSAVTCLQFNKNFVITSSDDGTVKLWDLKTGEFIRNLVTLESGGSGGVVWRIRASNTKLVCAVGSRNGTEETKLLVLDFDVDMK
TEAD-YAP block: TEAD-YAP interaction inhibition. HEK-TIYL cells, TEAD-Gal4/YAP UAS-luciferase luminescence. inhibition, % at 9.12 µM. 640,000 tested, 1.4% active; in the data active means inhibition above about 32%;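 further: 0% = median of test compound wells and 100% = reference inhibitor wells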
MITF primary: blocks human microphthalmia-associated transcription factor. inhibition, % at 2.6 µM. AlphaScreen MITF homodimerization, bead proximity signal. 650,000 tested, 0.91% active; in the data active means inhibition above about 50%;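 further: 0% = vehicle wells with protein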
GPR151 ag: activates the human receptor GPR151; Q8TDV0; PathHunter beta-arrestin GPR151 cells, luminescence; activation, % at 11.2 µM; 650,000 tested, 1% active; AID 1508602; in the data active means activation above about 4.9%;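 further: 0% = median of compound wells and 100% = cells with positive control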
* = called active by the depositor; . = no result shown.

SMILES	FBW7 act	TEAD-YAP block	MITF primary	GPR151 ag
Cc1ccc(NC(=O)c2ccc3c(=O)n(-c4ccccc4)c(=S)[nH]c3c2)cc1Cl	0	8	4	0
COc1cc(C(=O)c2cc(Cl)ccc2N)cc(OC)c1OC	0	52*	12	0
CN(C)c1ccc(N=Cc2c[nH]c3ccccc23)cc1	-1	68*	11	-1
COc1cccc(C2NC(=O)NC(C)=C2C(=O)Nc2ccc(F)cc2)c1OC (centres undefined)	0	43*	-16	-2
NC(=O)c1cccc2c1NC(c1cccc([N+](=O)[O-])c1)C1CC=CC21 (centres undefined)	0	-5	14	0
N=C1/C(=C\c2ccc([N+](=O)[O-])o2)C(=O)N=C2SC(N3CCCCC3)=NN12	0	-1	67*	-1
COc1ccc(/C=N/Nc2ncccc2[N+](=O)[O-])c(OC)c1	-1	69*	13	-9
O=C(CNc1ccncc1)c1c[nH]c2ccccc12	0	83*	-12	2
COc1ccc2c(c1)CC(C(=O)Nc1ccc(-c3cn[nH]c3)cc1OCCN(Cc1ccccc1)Cc1ccccc1)CO2 (centres undefined)	0	-7	17	0
CCC(C)(C)NC(=O)C1CCN(S(=O)(=O)c2ccc(C)cc2)CC1	0	74*	-2	1
CCOC(=O)c1c(Cl)nc(Cl)c(Cl)c1Nc1cccc(C)c1	0	25	-4	1
CCCC(=O)NC(c1ccccc1Cl)c1ccc2cccnc2c1O (centres undefined)	-1	95*	53*	1
COc1ccc(Br)cc1C1C(C#N)=C(N)Oc2cc3c(cc21)OCO3 (centres undefined)	0	47*	-14	0
Cc1cccc(NS(=O)(=O)c2ccc(NC(=O)c3ccc([N+](=O)[O-])cc3)cc2)c1	0	35*	-7	3
Cc1cc(CN2CCN(C3CCCC3)C(CCO)C2)cc(C)c1O (centres undefined)	0	6	-6	1
COc1ccc(-c2csc(NC(=O)c3cc(C)nn3C)n2)cc1	0	63*	0	0
CN1CCN(c2ccc([N+](=O)[O-])cc2C(=O)c2ccc(Br)cc2)CC1	0	52*	9	0
O=C(Nc1nc(-c2ccncc2)cs1)c1ccc(S(=O)(=O)N2CCCCC2)cc1	0	-2	5	0
COc1ccc(C(=O)Nn2c(SCC(=O)c3ccc(Cl)cc3)nc3ccccc3c2=O)cc1	0	77*	-2	1
COCCn1c(=O)n(CC(=O)N2CCC(C(N)=O)CC2)c2cccnc21	5.7*	5	3	-2
COc1ccc(-c2nc(C(N)=O)c3[nH]c(=O)n(-c4cccc(C)c4)c3n2)cc1O	0	64*	11	-1
Cc1cc(N2C(=O)CSC23C(=O)Nc2ccccc23)ccc1Br (centres undefined)	-1	2	7	0
Fc1ccc(-n2ncc3c(N4CCCCCC4)ncnc32)cc1	1	28	8	2
Cc1c(C)n(C(=O)CN2CCN(c3ccccn3)CC2)c2ccccc12	0	0	18	-1
COc1cc(Nc2ccnc(N3CCN(c4ccccn4)CC3)n2)cc(OC)c1OC	0	36*	11	0
SMILES	FBW7 act	TEAD-YAP block	MITF primary	GPR151 ag
Cc1ccc(C)c(CSc2nc3ccsc3c(=O)n2CCCCC(=O)O)c1	0	57*	2	0
O=c1c2cc(O)c(O)cc2oc2cc(O)c(C3OC(CO)C(O)C(O)C3O)c(O)c12 (centres undefined)	0	-12	59*	1
Nc1ccc(-c2ccc3cnc(Nc4ccc(-n5cnc(N6CCOCC6)n5)cc4)nc3c2)cn1	1	65*	2	2
COc1ccc(N=c2oc3ccccc3cc2-c2nc3ccccc3[nH]2)cc1	0	38*	10	-10
O=C(c1ccc(S(=O)(=O)c2ccc(Br)cc2)c([N+](=O)[O-])c1)N1CCCCC1	0	37*	9	-1
Cc1ccn2cc(-c3ccc(O)c(O)c3)nc2c1	0	64*	21	-7
Cc1cc(NCCOc2ccccc2)nc(Nc2ccc(-n3ccnc3)cc2)n1	0	40*	1	5
O=C(c1ccc(S(=O)(=O)c2ccc(F)cc2)c([N+](=O)[O-])c1)N1CCCCCC1	0	34*	-4	0
Cc1cccc(OCC(=O)Nc2sc3c(c2C(N)=O)CCCC3)c1	0	53*	-7	2
Cc1cc(/C=C(\C#N)C(=O)OCC(=O)NCc2cccs2)c(C)n1CC(C)C	0	49*	9	-2
Nc1cccc(-c2nc(NCCCN3CCCC3=O)c3ncn(-c4ccccc4)c3n2)c1	0	59*	5	0
CCOC(=O)C(=O)Nc1nnc(C(C)C)s1	0	8	30	2
COc1cc(/C=C2/N=C(c3cccc([N+](=O)[O-])c3)OC2=O)cc(OC)c1OC(C)=O	0	-5	1	0
NN1C(=O)/C(=C/c2ccc(O)c(Br)c2)SC1=S	-1	33*	20	-8
CCOC(=O)C1=C(CN2CCCc3ccccc32)NC(=O)NC1c1ccc(C)cc1 (centres undefined)	0	61*	-3	1
CCOc1ccc(-n2c(=S)sc3c(=O)n(-c4ccccc4)c(SCc4nc5ccccc5[nH]4)nc32)cc1	1	2	-4	-3
O=Cc1ccc(-c2ccc(C(=O)O)c(O)c2)o1	0	3	86*	-1
CCOC(=O)c1[nH]c2ccccc2c1NC=O	1.9*	10	-4	-1
COc1ccc(-c2nc(NCCN3CCOCC3)c3ncn(-c4ccsc4)c3n2)cn1	0	35*	20	-1
CSc1ccc(S(=O)(=O)N2CCN(c3ccccc3F)CC2)cc1	0	13	-3	1
CCc1ccc(NC(=S)N(Cc2ccccc2)Cc2cccnc2)cc1	0	1	1	2
CC(C)OC(=O)c1c(-c2ccc(Br)cc2)csc1NC(=O)C1C2CCC(C2)C1C(=O)O (centres undefined)	0	-4	-4	-2
COc1ccc(-c2c(C)nn3c(NCc4cccnc4)cc(C)nc23)cc1	0	15	6	3
COc1ccc(N2C(=O)CC(N(CCc3ccc(OC)c(OC)c3)C(=O)/C=C/C(=O)O)C2=O)cc1 (centres undefined)	0	4	8	0
O=[N+]([O-])c1ccc(Sc2n[nH]c(-c3ccncc3)n2)nc1	0	5	5	0
SMILES	FBW7 act	TEAD-YAP block	MITF primary	GPR151 ag
COc1cccc(C(C[N+](=O)[O-])c2c[nH]c3ccccc23)c1OC (centres undefined)	0	14	-5	2
O=C(/C=C/c1cccc([N+](=O)[O-])c1)NC(=S)NNC(=O)c1cccs1	0	-4	1	-1
Nc1cc(N)nc(SCC(=O)NCCOc2ccccc2)n1	2.2*	16	11	-1
Cc1cc(C(=O)CSc2nc(N)cc(=O)[nH]2)c(C)n1Cc1cccs1	0	8	13	0
CCOC(=O)c1ccccc1NC(=O)CN1C(=O)C(C)N(c2ccc(C)cc2)C1=O (centres undefined)	0	46*	7	0
Cc1sc(NC(=O)Cc2cccs2)nc1-c1ccc2c(c1)CC(C)N2S(C)(=O)=O (centres undefined)	0	52*	7	2
Cc1ccc(-c2noc(-c3ccc(O)cc3)n2)cc1	1	74*	3	-9
O=C(NCC(F)(F)C(F)(F)C(F)(F)C(F)F)C12CC3CC(CC(C3)C1)C2	0	-4	-6	0
COc1cccc(C(CC(=O)NCC2CCCO2)NS(=O)(=O)c2ccc(F)cc2)c1OC (centres undefined)	0	-2	15	-1
Oc1ccc(Nc2nc3nonc3nc2Nc2ccccc2I)cc1	0	15	10	1
